Measurements reported in the supplement of paper PMC11732987, “Enantioselective OTUD7B fragment discovery through chemoproteomics screening and high-throughput optimisation” (Communications Chemistry, 2025).

What was measured:
Test in all cases: log2 ratio of Biotin-Ahx-Ub-VS probe labelling (fragment/DMSO); higher = less target engagement (more negative = stronger competition), active = hit call of the paper (q ≤ 0.05, log2 ratio ≤ -1)
Settings in all cases: compound concentration: 200 uM; treatment time: 3 h
USP34 = USP34 (UniProt Q70CQ2)
Sequence of USP34 (Q70CQ2 whole entry, the tested form may be a part): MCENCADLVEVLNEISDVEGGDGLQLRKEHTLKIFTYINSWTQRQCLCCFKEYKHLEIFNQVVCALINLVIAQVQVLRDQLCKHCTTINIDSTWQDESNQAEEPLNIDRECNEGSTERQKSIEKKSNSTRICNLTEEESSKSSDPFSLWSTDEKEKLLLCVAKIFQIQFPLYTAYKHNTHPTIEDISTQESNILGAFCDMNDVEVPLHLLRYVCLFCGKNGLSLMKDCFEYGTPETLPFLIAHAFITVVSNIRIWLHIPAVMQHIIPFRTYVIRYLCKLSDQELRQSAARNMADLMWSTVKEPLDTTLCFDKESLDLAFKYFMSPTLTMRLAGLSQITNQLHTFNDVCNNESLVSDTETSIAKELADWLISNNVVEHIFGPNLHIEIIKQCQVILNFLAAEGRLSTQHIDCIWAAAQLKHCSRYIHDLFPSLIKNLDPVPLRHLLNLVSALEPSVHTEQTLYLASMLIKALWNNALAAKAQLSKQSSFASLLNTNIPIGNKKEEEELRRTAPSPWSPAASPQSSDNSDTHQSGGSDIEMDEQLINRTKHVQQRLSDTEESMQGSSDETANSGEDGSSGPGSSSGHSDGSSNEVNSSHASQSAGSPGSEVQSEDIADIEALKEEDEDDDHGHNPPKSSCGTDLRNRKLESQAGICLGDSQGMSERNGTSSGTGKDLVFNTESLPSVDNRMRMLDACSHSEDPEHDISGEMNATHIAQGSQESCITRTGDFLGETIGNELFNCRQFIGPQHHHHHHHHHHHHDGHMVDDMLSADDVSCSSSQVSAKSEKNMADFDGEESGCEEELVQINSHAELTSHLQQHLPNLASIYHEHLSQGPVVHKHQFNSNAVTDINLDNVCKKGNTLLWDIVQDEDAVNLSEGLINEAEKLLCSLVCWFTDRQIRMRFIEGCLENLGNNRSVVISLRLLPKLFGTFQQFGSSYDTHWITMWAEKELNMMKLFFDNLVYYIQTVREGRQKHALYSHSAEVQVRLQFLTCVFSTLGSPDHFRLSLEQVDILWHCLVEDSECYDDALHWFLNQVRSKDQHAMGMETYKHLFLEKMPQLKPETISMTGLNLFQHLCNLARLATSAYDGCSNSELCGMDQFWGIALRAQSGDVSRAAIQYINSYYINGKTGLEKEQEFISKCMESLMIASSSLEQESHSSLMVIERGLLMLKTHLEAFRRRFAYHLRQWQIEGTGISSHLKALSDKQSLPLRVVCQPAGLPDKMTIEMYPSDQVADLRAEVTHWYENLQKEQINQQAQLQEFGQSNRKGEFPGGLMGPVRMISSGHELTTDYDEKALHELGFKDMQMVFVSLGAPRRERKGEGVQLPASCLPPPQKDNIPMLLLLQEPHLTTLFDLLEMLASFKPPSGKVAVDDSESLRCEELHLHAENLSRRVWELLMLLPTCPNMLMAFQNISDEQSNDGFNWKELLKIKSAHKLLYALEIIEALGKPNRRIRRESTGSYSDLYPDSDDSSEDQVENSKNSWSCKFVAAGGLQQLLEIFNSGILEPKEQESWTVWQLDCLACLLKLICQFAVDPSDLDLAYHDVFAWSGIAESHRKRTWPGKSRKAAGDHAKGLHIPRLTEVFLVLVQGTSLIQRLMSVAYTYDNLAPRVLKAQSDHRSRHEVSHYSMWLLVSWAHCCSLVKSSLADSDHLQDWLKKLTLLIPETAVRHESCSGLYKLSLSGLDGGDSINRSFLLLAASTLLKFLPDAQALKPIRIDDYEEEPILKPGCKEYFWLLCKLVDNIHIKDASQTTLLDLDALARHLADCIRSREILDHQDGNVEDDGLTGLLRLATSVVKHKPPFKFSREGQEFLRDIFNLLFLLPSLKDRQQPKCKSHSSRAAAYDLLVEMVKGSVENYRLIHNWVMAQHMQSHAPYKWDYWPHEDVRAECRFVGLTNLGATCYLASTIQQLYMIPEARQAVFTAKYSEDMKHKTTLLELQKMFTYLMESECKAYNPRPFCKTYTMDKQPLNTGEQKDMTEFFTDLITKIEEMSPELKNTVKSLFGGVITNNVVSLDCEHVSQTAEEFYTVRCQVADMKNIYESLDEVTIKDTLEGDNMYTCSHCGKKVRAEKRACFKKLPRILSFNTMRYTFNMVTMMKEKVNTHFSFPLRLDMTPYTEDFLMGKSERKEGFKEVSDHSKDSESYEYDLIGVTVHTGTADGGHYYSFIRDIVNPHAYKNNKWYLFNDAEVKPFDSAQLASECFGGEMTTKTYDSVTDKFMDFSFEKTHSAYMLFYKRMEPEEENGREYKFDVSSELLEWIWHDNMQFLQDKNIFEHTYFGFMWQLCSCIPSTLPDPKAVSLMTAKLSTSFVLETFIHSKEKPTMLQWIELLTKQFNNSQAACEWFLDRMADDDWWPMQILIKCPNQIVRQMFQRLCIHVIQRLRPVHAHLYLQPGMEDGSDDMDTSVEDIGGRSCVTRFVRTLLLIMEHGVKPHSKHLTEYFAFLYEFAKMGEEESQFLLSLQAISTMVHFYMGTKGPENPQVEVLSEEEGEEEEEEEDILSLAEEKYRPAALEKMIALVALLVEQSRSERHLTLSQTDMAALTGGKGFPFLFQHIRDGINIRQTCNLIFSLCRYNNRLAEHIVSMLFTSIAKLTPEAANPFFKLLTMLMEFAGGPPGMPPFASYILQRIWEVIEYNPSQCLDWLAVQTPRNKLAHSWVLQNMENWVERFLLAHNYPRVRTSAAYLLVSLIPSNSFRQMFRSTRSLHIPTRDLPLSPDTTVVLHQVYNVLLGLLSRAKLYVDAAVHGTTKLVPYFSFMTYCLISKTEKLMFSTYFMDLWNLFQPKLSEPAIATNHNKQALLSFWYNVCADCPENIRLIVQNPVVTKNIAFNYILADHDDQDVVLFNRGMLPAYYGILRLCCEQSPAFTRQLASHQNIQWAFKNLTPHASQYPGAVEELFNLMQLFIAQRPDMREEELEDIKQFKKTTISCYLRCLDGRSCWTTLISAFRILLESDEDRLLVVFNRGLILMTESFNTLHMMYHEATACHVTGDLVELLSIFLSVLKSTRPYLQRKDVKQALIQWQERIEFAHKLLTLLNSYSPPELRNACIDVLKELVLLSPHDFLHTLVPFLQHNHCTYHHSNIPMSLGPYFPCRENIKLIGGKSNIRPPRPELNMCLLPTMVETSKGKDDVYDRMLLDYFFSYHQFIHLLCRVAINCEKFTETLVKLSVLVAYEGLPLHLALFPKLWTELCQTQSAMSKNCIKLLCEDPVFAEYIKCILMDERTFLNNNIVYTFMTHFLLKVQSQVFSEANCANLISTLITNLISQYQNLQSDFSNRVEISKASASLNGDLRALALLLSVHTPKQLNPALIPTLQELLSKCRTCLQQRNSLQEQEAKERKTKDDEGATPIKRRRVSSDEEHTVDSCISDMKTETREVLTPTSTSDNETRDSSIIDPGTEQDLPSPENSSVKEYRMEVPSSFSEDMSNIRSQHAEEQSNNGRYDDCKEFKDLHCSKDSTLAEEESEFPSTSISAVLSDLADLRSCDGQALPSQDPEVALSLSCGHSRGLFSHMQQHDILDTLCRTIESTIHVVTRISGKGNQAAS
How it was run: (§1)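 The table lists average log2 ratios of fragment over vehicle, from an unpaired t-test on global-median-normalised Spectronaut label-free quantities. Proteins with ≥2 unique peptides were used. Samples were HEK293T lysate (495 µg) treated in triplicate with fragment at 200 µM or vehicle for 3 h, then with Biotin-Ahx-Ub-VS (0.5 µM final) for 1 h, with labelled DUBs NeutrAvidin-enriched and run by diaPASEF LC-MS/MS.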

USP36 = biological target: T1, USP36 (UniProt Q9P275)
T1 sequence (whole entry): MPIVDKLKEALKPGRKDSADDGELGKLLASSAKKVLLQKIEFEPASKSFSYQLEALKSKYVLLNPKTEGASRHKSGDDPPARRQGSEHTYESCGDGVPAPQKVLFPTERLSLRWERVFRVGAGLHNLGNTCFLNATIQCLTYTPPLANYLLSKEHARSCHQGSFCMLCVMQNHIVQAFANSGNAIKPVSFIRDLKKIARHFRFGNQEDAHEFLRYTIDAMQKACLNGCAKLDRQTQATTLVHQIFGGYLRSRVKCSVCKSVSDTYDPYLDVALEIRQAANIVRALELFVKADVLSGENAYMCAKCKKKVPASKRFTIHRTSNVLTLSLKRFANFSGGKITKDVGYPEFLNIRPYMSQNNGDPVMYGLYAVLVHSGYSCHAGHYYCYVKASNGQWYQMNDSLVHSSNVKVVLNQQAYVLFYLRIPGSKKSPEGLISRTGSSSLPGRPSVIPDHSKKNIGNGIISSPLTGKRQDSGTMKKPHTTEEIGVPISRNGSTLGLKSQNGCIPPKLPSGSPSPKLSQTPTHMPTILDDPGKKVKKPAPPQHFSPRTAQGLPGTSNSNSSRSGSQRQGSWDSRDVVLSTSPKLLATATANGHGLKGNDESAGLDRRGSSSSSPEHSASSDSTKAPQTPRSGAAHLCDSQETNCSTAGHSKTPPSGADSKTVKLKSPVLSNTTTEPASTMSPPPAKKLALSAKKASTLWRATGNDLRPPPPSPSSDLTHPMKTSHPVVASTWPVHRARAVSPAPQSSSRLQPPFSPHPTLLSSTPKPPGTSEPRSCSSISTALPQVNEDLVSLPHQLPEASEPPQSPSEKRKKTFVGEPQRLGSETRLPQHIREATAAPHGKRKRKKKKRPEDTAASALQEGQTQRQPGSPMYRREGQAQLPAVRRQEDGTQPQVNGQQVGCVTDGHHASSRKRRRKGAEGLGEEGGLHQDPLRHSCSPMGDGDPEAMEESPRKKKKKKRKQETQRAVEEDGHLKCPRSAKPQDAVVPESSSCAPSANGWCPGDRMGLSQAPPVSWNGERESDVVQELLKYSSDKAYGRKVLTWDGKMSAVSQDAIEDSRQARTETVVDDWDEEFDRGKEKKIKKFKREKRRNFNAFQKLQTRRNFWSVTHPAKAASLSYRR
How it was run: as §1

USP38 = biological target: T2, USP38 (UniProt Q8NB14)
T2 sequence (whole entry): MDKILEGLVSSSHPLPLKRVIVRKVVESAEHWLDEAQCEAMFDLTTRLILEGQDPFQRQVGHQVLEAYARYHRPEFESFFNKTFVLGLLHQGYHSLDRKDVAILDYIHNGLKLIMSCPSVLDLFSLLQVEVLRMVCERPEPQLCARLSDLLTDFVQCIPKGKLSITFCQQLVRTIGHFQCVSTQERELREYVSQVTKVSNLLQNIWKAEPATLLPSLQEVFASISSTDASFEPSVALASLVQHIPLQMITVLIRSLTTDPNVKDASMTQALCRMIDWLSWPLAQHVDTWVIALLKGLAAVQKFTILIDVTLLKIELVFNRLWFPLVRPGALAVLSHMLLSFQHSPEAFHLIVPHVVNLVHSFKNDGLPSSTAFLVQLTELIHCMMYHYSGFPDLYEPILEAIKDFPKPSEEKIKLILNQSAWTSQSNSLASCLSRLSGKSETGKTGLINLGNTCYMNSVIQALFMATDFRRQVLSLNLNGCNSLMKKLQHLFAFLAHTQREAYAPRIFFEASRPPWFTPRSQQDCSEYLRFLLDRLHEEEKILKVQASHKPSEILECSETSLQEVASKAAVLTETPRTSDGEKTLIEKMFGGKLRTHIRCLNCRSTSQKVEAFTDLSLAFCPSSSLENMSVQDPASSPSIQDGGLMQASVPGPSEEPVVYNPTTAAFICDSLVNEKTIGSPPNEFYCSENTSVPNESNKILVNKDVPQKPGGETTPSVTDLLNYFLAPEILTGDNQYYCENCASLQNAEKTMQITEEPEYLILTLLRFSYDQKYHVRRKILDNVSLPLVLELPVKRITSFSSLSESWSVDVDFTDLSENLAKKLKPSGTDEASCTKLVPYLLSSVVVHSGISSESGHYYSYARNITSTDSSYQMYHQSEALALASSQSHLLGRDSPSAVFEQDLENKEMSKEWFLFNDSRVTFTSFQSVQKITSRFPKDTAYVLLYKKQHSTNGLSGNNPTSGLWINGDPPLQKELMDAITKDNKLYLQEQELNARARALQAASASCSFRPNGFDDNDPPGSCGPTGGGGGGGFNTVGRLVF
How it was run: as §1

USP39 = biological target: T3, USP39 (UniProt Q53GS9)
T3 sequence (whole entry): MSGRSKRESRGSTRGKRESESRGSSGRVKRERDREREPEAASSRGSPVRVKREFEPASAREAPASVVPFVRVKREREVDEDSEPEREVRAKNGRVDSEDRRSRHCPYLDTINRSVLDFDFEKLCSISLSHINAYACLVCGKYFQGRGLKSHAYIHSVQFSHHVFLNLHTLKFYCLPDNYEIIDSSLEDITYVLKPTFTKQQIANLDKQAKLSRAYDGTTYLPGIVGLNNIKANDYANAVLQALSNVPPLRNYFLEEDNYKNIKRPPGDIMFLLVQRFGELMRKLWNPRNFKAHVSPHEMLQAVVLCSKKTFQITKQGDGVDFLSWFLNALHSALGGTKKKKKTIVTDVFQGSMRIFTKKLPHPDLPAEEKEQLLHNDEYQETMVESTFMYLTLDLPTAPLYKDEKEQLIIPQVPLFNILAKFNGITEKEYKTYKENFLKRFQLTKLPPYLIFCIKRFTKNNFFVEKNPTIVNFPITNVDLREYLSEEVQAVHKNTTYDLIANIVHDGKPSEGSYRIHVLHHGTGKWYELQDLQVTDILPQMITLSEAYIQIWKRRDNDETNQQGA
How it was run: as §1

USP4 = biological target: T4, USP4 (UniProt Q13107)
T4 sequence (whole entry): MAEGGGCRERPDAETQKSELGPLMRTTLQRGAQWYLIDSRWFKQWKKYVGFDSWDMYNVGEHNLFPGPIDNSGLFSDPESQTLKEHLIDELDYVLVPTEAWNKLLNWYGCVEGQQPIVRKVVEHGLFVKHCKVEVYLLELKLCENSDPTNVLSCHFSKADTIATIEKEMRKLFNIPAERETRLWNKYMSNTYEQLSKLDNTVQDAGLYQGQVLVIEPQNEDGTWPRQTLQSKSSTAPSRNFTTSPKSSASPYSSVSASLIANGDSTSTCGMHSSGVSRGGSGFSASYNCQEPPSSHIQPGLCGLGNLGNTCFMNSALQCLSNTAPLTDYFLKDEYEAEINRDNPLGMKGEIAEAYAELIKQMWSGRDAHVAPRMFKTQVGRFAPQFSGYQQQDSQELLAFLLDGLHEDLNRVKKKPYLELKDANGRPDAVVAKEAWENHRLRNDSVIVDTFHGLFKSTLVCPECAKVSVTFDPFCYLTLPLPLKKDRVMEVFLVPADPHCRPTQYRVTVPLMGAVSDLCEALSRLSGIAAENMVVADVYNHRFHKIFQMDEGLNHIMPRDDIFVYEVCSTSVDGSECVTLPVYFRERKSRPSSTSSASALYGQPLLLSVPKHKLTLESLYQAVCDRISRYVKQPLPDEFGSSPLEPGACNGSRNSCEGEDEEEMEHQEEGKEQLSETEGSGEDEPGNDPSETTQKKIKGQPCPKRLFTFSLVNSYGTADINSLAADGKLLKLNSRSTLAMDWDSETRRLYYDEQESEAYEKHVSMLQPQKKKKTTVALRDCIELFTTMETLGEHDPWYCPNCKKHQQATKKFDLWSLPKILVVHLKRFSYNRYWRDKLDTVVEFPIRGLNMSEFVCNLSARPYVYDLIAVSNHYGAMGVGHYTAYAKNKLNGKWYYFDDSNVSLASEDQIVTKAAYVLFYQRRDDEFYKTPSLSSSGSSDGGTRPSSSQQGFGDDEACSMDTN
How it was run: as §1

Measured: log2 ratio of Biotin-Ahx-Ub-VS probe labelling

O=C(CCl)Nc1nnc(CC(F)(F)F)o1
inactive: USP34 0.146 | USP36 -0.182 | USP38 -0.0633 | USP39 0.00671 | USP4 -0.0637
